This excerpt belongs to a sample that is enriched for hits.
VCAM1 pot: enhances TNF alpha induced VCAM1 expression in HUVEC | 93,000 compounds, 0.19% hits | HUVEC TNFa-stimulated VCAM-1 immunofluorescence, high-content imaging; scaled per plate to unstimulated/TNFa-only wells | activation, % at 2 µM | AID 808;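 active = activation above the screen mean plus 3 SD, with well images confirming the hit on visual review, cut at about 28% in these data, passing the limit was not always enough; inconclusive = activation above that limit but images do not confirm it; inactive = activation not above that limit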;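 note: signal is the number of cytoplasmic VCAM-1 stained grains per positive cell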
VCAM1 pot conf: enhancers of VCAM1 induction in HUVEC – imaging, triplicate retest, confirmation; shares compounds with VCAM1 pot; HUVEC TNFa-stimulated VCAM-1 immunofluorescence imaging; activation, % at 2 µM; 230 tested, under 10 active;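 active = activation above 30% in triplicate retests at 2 µM, then confirmed by visual review of the well images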
Of the large screens only hits and unclear results are named; the others gave an inactive call (follow-up assays come after a bar, where shown).

COc1ccc(Oc2cc(NC(=O)c3nn(C)cc3[N+](=O)[O-])cc([N+](=O)[O-])c2)cc1	none
CNP1(NC)=NC(C(F)(F)F)=NC(C(F)(F)F)=N1	none
CC(=NCCN1CCCCC1)c1c(O)[nH]c(=O)[nH]c1=O	none
Cc1ccc2cccc(OC(=O)N3CCCC3)c2n1	VCAM1 pot inconclusive | VCAM1 pot conf inactive
C=CCOC(=O)C1=C(C)OC(N)=C(C#N)C12C(=O)N(CN1CCOCC1)c1ccccc12 (stereo not drawn)	none
O=c1[nH]c(=S)n(CCC2=CCCCC2)c(O)c1C=NCCCn1ccnc1	none
CSc1ccc(CNC2CN3CCC2CC3)cc1 (stereo not drawn)	none
Cc1sc2nc(COC(=O)Cc3ccccc3)[nH]c(=O)c2c1C	none
CCN1CCN(C(=O)COc2cc(=O)n(CC)c3ccccc23)CC1	none
Cc1ccc(S(=O)(=O)N(C)CCCC(=O)N2CCN(c3ccccn3)CC2)cc1	VCAM1 pot 81 | VCAM1 pot conf inactive

Bioassay records from PubChem.
